# The supplement of paper PMC8728848
# About 410 targets per protein were measured; listed, in parts, are those with the strongest signals and a random draw of the rest.
# B1: LSECtin (Homo sapiens), Q6UXB4 (protein)
# chain: MDTTRYSKWGGSSEEVPGGPWGRWVHWSRRPLFLALAVLVTTVLWAVILSILLSKASTERAALLDGHDLLRTNASKQTAALGALKEEVGDCHSCCSGTQAQLQTTRAELGEAQAKLMEQESALRELRERVTQGLAEAGRGREDVRTELFRALEAVRLQNNSCEPCPTSWLSFEGSCYFFSVPKTTWAAAQDHCADASAHLVIVGGLDEQGFLTRNTRGRGYWLGLRAVRHLGKVQGYQWVDGVSLSFSHWNQGEPNDAWGRENCVMMLHTGLWNDAPCDSEKDGWICEKRHNC
# B2: Si Bti9 1b-HA (Solanum lycopersicum) (protein)
# chain: MFESRPRSVLSLGVFVILVYLSSVPLPVNSQCNRGCDLALASFYVWRGSNLTLISEMFSTSIADIVSYNNRDNIPNQDSVIAGTRINIPFRCDCLNDGEVLGHAFPYRVKSGDTYDLVARNYSDLTTAQWMMKFNSYPENNIPNTVNLSVVVNCSCGNSDVSKDFGLFVTYPVRAEDNLTSVASAANVSEDIIRRYNPAAVSILDIGQGIIYIPGRDRNGNFPPLPTSTDGLSGGAKAPLFFNPAFLYKVVELKLAGRSRTSGYPYDVPDYAGYPYDVPDYALEVLFQ
# Experiments:
# Experiment in all cases: glycan array binding signal (z-score within array); higher = stronger binding
# Conditions in all cases: glycan notation: IUPAC condensed, linker removed
# Fuc(a1-2)Gal = biological target: Fuc(a1-2)Gal
# Method in brief: (§1)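 The binding signal is a Z-score computed within each array. Data were drawn from 3228 arrays in the Consortium for Functional Glycomics database, restricted to those with a known protein sequence. Scores were averaged over arrays of the same protein sequence at different concentrations or buffers, and over linkers, and negative values can be taken as non-binding.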
# [1] = biological target: Fuc(a1-2)Gal(b1-3)GlcNAc6S
# Method in brief: as §1
# [2] = biological target: Fuc(a1-2)Gal6S(b1-3)GlcNAc
# Method in brief: as §1
# [3] = biological target: Fuc(a1-2)[Gal(a1-3)]Gal(b1-3)GlcNAc
# Method in brief: as §1
# [4] = biological target: Fuc(a1-2)[Gal(a1-3)]Gal(b1-3)GlcNAc(b1-3)GalNAc
# Method in brief: as §1
# [5] = biological target: Fuc(a1-2)[Gal(a1-3)]Gal(b1-4)[Fuc(a1-3)]Glc
# Method in brief: as §1
# [6] = biological target: Fuc(a1-2)[GalNAc(a1-3)]Gal(b1-4)GlcNAc(b1-2)Man(a1-3)[GalNAc(a1-3)[Fuc(a1-2)]Gal(b1-4)GlcNAc(b1-2)Man(a1-6)]Man(b1-4)GlcNAc(b1-4)GlcNAc
# Method in brief: as §1
# [7] = biological target: Fuc(a1-3)[Gal(b1-4)]GlcNAc(b1-2)Man(a1-3)[Fuc(a1-3)[Gal(b1-4)]GlcNAc(b1-2)Man(a1-6)]Man(b1-4)GlcNAc(b1-4)[Fuc(a1-6)]GlcNAc
# Method in brief: as §1
# [8] = biological target: Fuc(a1-3)[Gal3S(b1-4)]Glc6S
# Method in brief: as §1
# Fuc(a1-4)GlcNAc = biological target: Fuc(a1-4)GlcNAc
# Method in brief: as §1
# Gal(a1-4)Gal(b1-4)GlcNAc = biological target: Gal(a1-4)Gal(b1-4)GlcNAc
# Method in brief: as §1
# [9] = biological target: Gal(a1-4)Gal(b1-4)GlcNAc(b1-3)Gal(b1-4)Glc
# Method in brief: as §1
# [10] = biological target: Gal(b1-3)GlcNAc(b1-3)Gal(b1-4)GlcNAc(b1-3)Gal(b1-4)GlcNAc(b1-2)[Gal(b1-3)GlcNAc(b1-3)Gal(b1-4)GlcNAc(b1-3)Gal(b1-4)GlcNAc(b1-6)]Man(a1-6)[Gal(b1-3)GlcNAc(b1-3)Gal(b1-4)GlcNAc(b1-3)Gal(b1-4)GlcNAc(b1-2)Man(a1-3)]Man(b1-4)GlcNAc(b1-4)[Fuc(a1-6)]GlcNAc
# Method in brief: as §1
# [11] = biological target: Gal(b1-3)GlcNAc(b1-3)Gal(b1-4)[Fuc(a1-3)]GlcNAc(b1-6)[Gal(b1-3)GlcNAc(b1-3)]Gal(b1-4)Glc
# Method in brief: as §1
# [12] = biological target: Gal(b1-3)GlcNAc(b1-6)Gal(b1-4)GlcNAc
# Method in brief: as §1
# [13] = biological target: Gal(b1-3)[GlcNAc(b1-6)]GalNAc
# Method in brief: as §1
# [14] = biological target: Gal(b1-3)[Neu5Ac(a2-6)]GlcNAc(b1-6)Gal(b1-4)Glc
# Method in brief: as §1
# [15] = biological target: Gal(b1-4)GlcNAc(b1-2)Man(a1-3)[Gal(b1-4)GlcNAc(b1-2)Man(a1-6)]Man(b1-4)GlcNAc(b1-4)GlcNAc
# Method in brief: as §1
# [16] = biological target: Gal(b1-4)GlcNAc(b1-2)Man(a1-6)[GlcNAc(b1-2)Man(a1-3)]Man(b1-4)GlcNAc(b1-4)GlcNAc
# Method in brief: as §1
# [17] = biological target: Gal(b1-4)GlcNAc(b1-3)Gal(b1-4)GlcNAc(b1-2)[Gal(b1-4)GlcNAc(b1-3)Gal(b1-4)GlcNAc(b1-6)]Man(a1-6)[Gal(b1-4)GlcNAc(b1-3)Gal(b1-4)GlcNAc(b1-2)Man(a1-3)]Man(b1-4)GlcNAc(b1-4)GlcNAc
# Method in brief: as §1
# [18] = biological target: Gal(b1-4)GlcNAc(b1-3)Gal(b1-4)GlcNAc(b1-3)Gal(b1-4)GlcNAc(b1-3)Gal(b1-4)GlcNAc(b1-2)Man(a1-3)[Gal(b1-4)GlcNAc(b1-3)Gal(b1-4)GlcNAc(b1-3)Gal(b1-4)GlcNAc(b1-3)Gal(b1-4)GlcNAc(b1-2)Man(a1-6)]Man(b1-4)GlcNAc(b1-4)GlcNAc
# Method in brief: as §1
# [19] = biological target: Gal(b1-4)GlcNAc(b1-3)Gal(b1-4)GlcNAc(b1-3)Gal(b1-4)GlcNAc(b1-3)Gal(b1-4)GlcNAc(b1-2)Man(a1-3)[Gal(b1-4)GlcNAc(b1-3)Gal(b1-4)GlcNAc(b1-3)Gal(b1-4)GlcNAc(b1-3)Gal(b1-4)GlcNAc(b1-2)Man(a1-6)]Man(b1-4)GlcNAc(b1-4)[Fuc(a1-6)]GlcNAc
# Method in brief: as §1
# [20] = biological target: Gal3S(b1-3)[Fuc(a1-4)]GlcNAc
# Method in brief: as §1
# [21] = biological target: Gal3S(b1-4)[Fuc(a1-3)]GlcNAc6S
# Method in brief: as §1
# Gal4S(b1-4)GlcNAc = biological target: Gal4S(b1-4)GlcNAc
# Method in brief: as §1
# Gal6S(b1-3)GlcNAc6S = biological target: Gal6S(b1-3)GlcNAc6S
# Method in brief: as §1
# Gal6S(b1-4)Glc = biological target: Gal6S(b1-4)Glc
# Method in brief: as §1
# Gal6S(b1-4)GlcNAc6S = biological target: Gal6S(b1-4)GlcNAc6S
# Method in brief: as §1
# GalNAc(b1-3)Gal = biological target: GalNAc(b1-3)Gal
# Method in brief: as §1
# [22] = biological target: GalNAc(b1-3)Gal(a1-6)Gal(b1-4)Glc
# Method in brief: as §1
# [23] = biological target: GlcNAc(b1-3)Gal(b1-3)GalNAc
# Method in brief: as §1
# [24] = biological target: GlcNAc(b1-3)Gal(b1-4)GlcNAc(b1-3)Gal(b1-4)GlcNAc(b1-2)Man(a1-3)[GlcNAc(b1-3)Gal(b1-4)GlcNAc(b1-3)Gal(b1-4)GlcNAc(b1-2)Man(a1-6)]Man(b1-4)GlcNAc(b1-4)GlcNAc
# Method in brief: as §1
# [25] = biological target: GlcNAc(b1-3)Gal(b1-4)GlcNAc(b1-3)Gal(b1-4)GlcNAc(b1-3)Gal(b1-4)GlcNAc(b1-2)Man(a1-3)[GlcNAc(b1-3)Gal(b1-4)GlcNAc(b1-3)Gal(b1-4)GlcNAc(b1-3)Gal(b1-4)GlcNAc(b1-2)Man(a1-6)]Man(b1-4)GlcNAc(b1-4)[Fuc(a1-6)]GlcNAc
# Method in brief: as §1
# [26] = biological target: GlcNAc(b1-6)Gal(b1-4)GlcNAc
# Method in brief: as §1
# Kdn(a2-3)Gal(b1-4)Glc = biological target: Kdn(a2-3)Gal(b1-4)Glc
# Method in brief: as §1
# [27] = biological target: Man(a1-2)Man(a1-3)[Man(a1-2)Man(a1-6)]Man
# Method in brief: as §1
# [28] = biological target: Man(a1-2)Man(a1-3)[Man(a1-2)Man(a1-6)]Man(a1-6)[Man(a1-2)Man(a1-2)Man(a1-3)]Man
# Method in brief: as §1
# [29] = biological target: Man(a1-2)Man(a1-6)[Man(a1-3)]Man(a1-6)[Man(a1-2)Man(a1-2)Man(a1-3)]Man(b1-4)GlcNAc(b1-4)GlcNAc
# Method in brief: as §1
# Man(a1-6)Man = biological target: Man(a1-6)Man
# Method in brief: as §1
# Neu5Ac(a2-3)Gal(b1-4)Glc = biological target: Neu5Ac(a2-3)Gal(b1-4)Glc
# Method in brief: as §1
# [30] = biological target: Neu5Ac(a2-3)Gal(b1-4)[Fuc(a1-3)]GlcNAc6S
# Method in brief: as §1
# [31] = biological target: Neu5Ac(a2-6)Gal(b1-3)GlcNAc(b1-3)[Gal(b1-4)GlcNAc(b1-6)]Gal(b1-4)Glc
# Method in brief: as §1
# [32] = biological target: Neu5Ac(a2-6)Gal(b1-4)GlcNAc(b1-3)Gal(b1-4)GlcNAc(b1-3)Gal(b1-4)GlcNAc(b1-2)Man(a1-3)[Neu5Ac(a2-6)Gal(b1-4)GlcNAc(b1-3)Gal(b1-4)GlcNAc(b1-3)Gal(b1-4)GlcNAc(b1-2)Man(a1-6)]GalNAc
# Method in brief: as §1
# [33] = biological target: Neu5Ac(a2-8)Neu5Ac(a2-3)Gal(b1-4)Glc
# Method in brief: as §1
# [34] = biological target: Neu5Ac(a2-8)Neu5Gc(a2-3)Gal(b1-4)GlcNAc
# Method in brief: as §1
# [35] = biological target: Neu5Ac9Ac(a2-3)Gal(b1-4)GlcNAc
# Method in brief: as §1
# [36] = biological target: Neu5Gc(a2-3)Gal(b1-4)GlcNAc
# Method in brief: as §1
binder,measurement,setting,value
B1,glycan array binding signal (z-score),Fuc(a1-2)Gal,-0.224
same,glycan array binding signal (z-score),[1],-0.125
same,glycan array binding signal (z-score),[2],-0.129
same,glycan array binding signal (z-score),[3],-0.157
same,glycan array binding signal (z-score),[4],-0.129
same,glycan array binding signal (z-score),[5],-0.135
same,glycan array binding signal (z-score),[6],2.77
same,glycan array binding signal (z-score),[7],-0.124
same,glycan array binding signal (z-score),[8],4.05
same,glycan array binding signal (z-score),Fuc(a1-4)GlcNAc,-0.206
same,glycan array binding signal (z-score),Gal(a1-4)Gal(b1-4)GlcNAc,0.114
same,glycan array binding signal (z-score),[9],-0.084
same,glycan array binding signal (z-score),[10],-0.127
same,glycan array binding signal (z-score),[11],-0.13
same,glycan array binding signal (z-score),[12],-0.137
same,glycan array binding signal (z-score),[13],0.004
same,glycan array binding signal (z-score),[14],-0.085
same,glycan array binding signal (z-score),[15],-0.21
same,glycan array binding signal (z-score),[16],5.9
same,glycan array binding signal (z-score),[17],-0.139
same,glycan array binding signal (z-score),[18],-0.133
same,glycan array binding signal (z-score),[19],-0.123
same,glycan array binding signal (z-score),[20],-0.158
same,glycan array binding signal (z-score),[21],-0.133
same,glycan array binding signal (z-score),Gal4S(b1-4)GlcNAc,-0.143
same,glycan array binding signal (z-score),Gal6S(b1-3)GlcNAc6S,-0.136
same,glycan array binding signal (z-score),Gal6S(b1-4)Glc,-0.141
same,glycan array binding signal (z-score),Gal6S(b1-4)GlcNAc6S,-0.109
same,glycan array binding signal (z-score),GalNAc(b1-3)Gal,-0.182
same,glycan array binding signal (z-score),[22],-0.134
B2,glycan array binding signal (z-score),[23],-0.271
same,glycan array binding signal (z-score),[24],2.7
same,glycan array binding signal (z-score),[25],0.086
same,glycan array binding signal (z-score),[26],-0.32
same,glycan array binding signal (z-score),Kdn(a2-3)Gal(b1-4)Glc,-0.287
same,glycan array binding signal (z-score),[27],-0.589
same,glycan array binding signal (z-score),[28],-0.638
same,glycan array binding signal (z-score),[29],-0.201
same,glycan array binding signal (z-score),Man(a1-6)Man,7.42
same,glycan array binding signal (z-score),Neu5Ac(a2-3)Gal(b1-4)Glc,0.009
same,glycan array binding signal (z-score),[30],-0.438
same,glycan array binding signal (z-score),[31],-0.236
same,glycan array binding signal (z-score),[32],2.19
same,glycan array binding signal (z-score),[33],0.02
same,glycan array binding signal (z-score),[34],-0.539
same,glycan array binding signal (z-score),[35],-0.425
same,glycan array binding signal (z-score),[36],-0.219
